Consider four compounds from PubChem BioAssay.

Experiment [1] is described as follows: yeast TOR pathway RPL19A-GFP modulators, primary screen, cell-based, S. cerevisiae, multiplex flow cytometry (AID 1862; in the data active means percent of DMSO control GFP below about 86%;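 further: lower values mimic rapamycin by blocking the RPL19A rise seen in DMSO cells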). The settings on record: S. cerevisiae RPL19A-GFP strain, flow cytometry fluorescence, 3 h; at 10 µM; stronger effect = lower value. (In general: A flow cytometer gives signals particle by particle.)
The nature of experiment [2]: modulators of CIT2-GFP expression in yeast, primary screen, S. cerevisiae, GFP fusion, multiplex flow cytometry (AID 1870;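 active means percent response above a set limit, the screen-wide mean plus 3 SD, cut at about 130% in these data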;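 further: barcoded CIT2-GFP strain pooled with four other GFP strains with rapamycin as positive control; median GFP fluorescence per well over plate mean of DMSO wells so 100% = DMSO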). To be noted: 3 h, at 10 µM, stronger effect = higher value.
A short description of experiment [3]: modulators of LAP4-GFP expression in yeast, primary screen, S. cerevisiae, multiplex flow cytometry (AID 1873;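 active means GFP signal, as percent of the solvent control, above the screen mean plus 3 SD, about 149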). To be noted: 3 h, at 10 µM, stronger effect = higher value.
A short description of experiment [4]: inhibitors of CD8+ T cell-vesicle binding, pilot screen, LFA-1/ICAM-1 modulator project, MLPCN validation set, flow cytometry (AID 2523;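 active means response below a set limit, under 55% cells CD8-positive and vesicle-bound, and CD8 cells' 90th-percentile brightness under 279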;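 on vesicle binding response: mean PE anti-B7-1 fluorescence of CD8+ cells relative to row control; 100% = QL9-loaded vesicles with DMSO vehicle in the same plate row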). To be noted: 2C mouse CD8+ T cells, at 7 µM, stronger effect = lower value; double positive events: measured here: CD8+/vesicle+ event percentage.
The target in experiment [5] is Integrin beta-1 (Homo sapiens) + Integrin alpha-4 (Homo sapiens) (UniProt P13612+P05556). Kind of experiment: inhibition of HUTS-21 binding to VLA-4, pilot screen, VLA-4 allosteric modulator project, U937 cells, HUTS-21 mAb, flow cytometry, validation set (AID 2674;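 active means inhibition above 50%, about 3 SD of the validation set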;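 further: antibody binding induced by the VLA-4 ligand LDV present at three times its Kd; 0% = LDV ligand with antibody and no compound and 100% = antibody without LDV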). To be noted: HUTS-21 LIBS mAb binding, at 6.7 µM, stronger effect = higher value.
The nature of experiment [6]: superoxide lowering in aged yeast cells, pilot screen, validation compound set (AID 2706;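 active means superoxide response below 65% of plate, a cut near 3 SD across the whole screen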;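 further: yeast exposed to compound for one week at 30 degrees C before staining; 100% = mean of all compound wells on the same plate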). The settings on record: S. cerevisiae aging, superoxide DHE fluorescence; at 10 µM; stronger effect = lower value.
Experiment [7] concerns the target Beta-adrenergic receptor kinase 1 (Homo sapiens) (UniProt P25098). Kind of experiment: GRK2 binders displacing RNA aptamer, biochemical, validation, human GRK2, bead flow cytometry (AID 488806;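 active means aptamer binding inhibition above 30%, about 3 SD of noise from non-fluorescent compounds; inactive means inhibition at or below 30%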). To be noted: bead-bound GRK2, FAM-aptamer displacement, at 10 µM, stronger effect = higher value.
Experiment [8] deals with AP-2 complex subunit beta (Homo sapiens) (UniProt P63010). Kind of experiment: inhibitors of arrestin peptide binding to AP2, pilot screen, biochemical, validation set, GST-AP2 beads, flow cytometry (AID 504541;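 active means inhibition above 54%, about 3 SD of non-fluorescent compounds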;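 further: AP2 carries R879A mutation and is captured from E. coli lysate; bead-bound FITC arrestin peptide fluorescence measuring arrestin peptide binding to AP2; 0% = DMSO wells and 100% = excess unlabeled arrestin peptide control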). To be noted: FITC arrestin peptide, at 10 µM, stronger effect = higher value.
Experiment [9] is described as follows: yeast V-ATPase proton transport modulators, S. cerevisiae, pHLuorin, HTS validation (AID 504600; in the data active means response above about 15%;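 further: plate controls were DMSO for no effect and reference compound for full effect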). To be noted: S. cerevisiae pHLuorin cytosolic pH, at 10 µM, stronger effect = higher value.
Experiment [10] relates to anti-desmoglein-3 scFv antibody binding to human DSG3. Put plainly: inhibitors of anti-DSG3 scFv binding to DSG3, pilot screen, biochemical, validation compound set, bead-based, flow cytometry (AID 588368;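 active means binding below the plate cutoff, the plate median minus 3 SD, with a reading above zero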;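 further: signal is the median channel fluorescence of bead-bound GFP antibody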). To be noted: Protein G beads, DSG3-Fc, scFv-GFP binding, at 10 µM, stronger effect = lower value.
The subject of experiment [11] is Botulinum neurotoxin type F light chain protease (Clostridium botulinum). Put plainly: Botulinum neurotoxin type F light chain protease inhibition, multiplex microsphere flow cytometry, validation set (AID 588459). To be noted: multiplex microsphere protease substrate cleavage assay, at 10 µM, stronger effect = higher value.
For experiment [12], the target named is Botulinum neurotoxin type A (Clostridium botulinum) (UniProt P0DPI0). Put plainly: BoNT/A light chain protease inhibitors, biochemical, multiplex microsphere flow cytometry, validation set (AID 588460). The settings on record: at 10 µM, stronger effect = higher value.
For experiment [13], the target named is Lethal factor (Bacillus anthracis) (UniProt P15917). Put plainly: Lethal factor protease inhibitors, Bacillus anthracis, multiplex microsphere cleavage assay, validation set (AID 588461). To be noted: flow cytometry, at 10 µM, stronger effect = higher value.
A short description of experiment [14]: inhibitors of fungal efflux pumps CDR1, CDR2, MDR1, pilot screen, validation compound set, multiplex, phenotypic (AID 588506;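 active means efflux inhibition above 0.42, the validation set average plus 4 SD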;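 further: Nile Red retained in cells so higher fluorescence means more efflux inhibition; 0 = negative control wells and 1 = enniatin B 25 µM full block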). The settings on record: S. cerevisiae pump-expressing triplex, Nile Red efflux flow cytometry; at 10 µM; stronger effect = higher value.
For experiment [15], the target named is ATP-binding cassette sub-family B member 6 (Homo sapiens) (UniProt Q9NP58). Put plainly: ABCB6 transporter inhibitors, pilot screen, K562-ABCB6 cells, flow cytometry, validation set (AID 588550;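 active means inhibition above the screen-wide mean plus 3 SD, about 51%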;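 further: 0% = DMSO wells and 100% = benzethonium chloride 70 µM positive control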). To be noted: K562-ABCB6 porphyrin accumulation, 1 h, at 10 µM, stronger effect = higher value.
Experiment [16] in a line: promoters of myeloid differentiation in arrested cells, primary screen, cell-based, GFP/MAC1 double positive, flow cytometry, validation set (AID 588685;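 active means differentiation response of at least 50%, scaled between solvent and reference control, from cells with both markers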;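 further: compound exposure lasts four days before antibody staining and flow analysis; 0% = DMSO wells and 100% = 5 µM fulvestrant positive control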). The settings on record: ER-HoxA9 marrow cells, stronger effect = higher value.
The target of experiment [17] is Beta-2 adrenergic receptor (Homo sapiens) (UniProt P07550). Kind of experiment: beta2AR agonists driving receptor internalization, pilot screen, cell-based, FAP fluorogen, flow cytometry, validation set (AID 504459;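 active means percent response above 42, roughly 3 SD of non-fluorescent test compounds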;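 further: agonist-driven loss of surface beta2AR via internalization measured by FAP dye flow cytometry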). The settings on record: Am2.2-beta2AR cells, FAP surface receptor flow cytometry; at 10 µM; stronger effect = higher value.

Results filed as inconclusive are left out. The source made the active and inactive calls. Unless noted, how the calls were made is not given here.

Chain of Lethal factor (Bacillus anthracis) (P15917 whole entry, looked up): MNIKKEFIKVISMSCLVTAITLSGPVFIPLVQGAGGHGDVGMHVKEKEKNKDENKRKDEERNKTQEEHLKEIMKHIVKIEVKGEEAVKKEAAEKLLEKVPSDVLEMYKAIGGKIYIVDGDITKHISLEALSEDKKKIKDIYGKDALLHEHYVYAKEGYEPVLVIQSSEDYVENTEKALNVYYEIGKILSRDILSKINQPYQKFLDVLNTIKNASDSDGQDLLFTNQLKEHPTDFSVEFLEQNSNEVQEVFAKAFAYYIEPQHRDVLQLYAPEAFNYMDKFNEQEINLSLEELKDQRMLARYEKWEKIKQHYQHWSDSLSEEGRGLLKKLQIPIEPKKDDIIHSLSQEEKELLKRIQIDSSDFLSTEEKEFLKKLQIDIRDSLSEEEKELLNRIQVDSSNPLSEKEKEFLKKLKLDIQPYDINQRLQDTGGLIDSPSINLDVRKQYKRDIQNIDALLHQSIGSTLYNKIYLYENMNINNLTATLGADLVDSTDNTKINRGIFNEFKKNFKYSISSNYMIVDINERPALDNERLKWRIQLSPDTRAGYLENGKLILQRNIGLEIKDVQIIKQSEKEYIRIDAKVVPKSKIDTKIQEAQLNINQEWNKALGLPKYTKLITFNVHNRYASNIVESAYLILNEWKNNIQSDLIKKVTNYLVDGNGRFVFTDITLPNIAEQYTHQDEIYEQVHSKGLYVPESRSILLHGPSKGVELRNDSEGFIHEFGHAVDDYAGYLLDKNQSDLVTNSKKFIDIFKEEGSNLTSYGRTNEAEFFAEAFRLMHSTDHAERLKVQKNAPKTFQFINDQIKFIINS
Chain of AP-2 complex subunit beta (Homo sapiens) (P63010 whole entry, looked up, one chain of several): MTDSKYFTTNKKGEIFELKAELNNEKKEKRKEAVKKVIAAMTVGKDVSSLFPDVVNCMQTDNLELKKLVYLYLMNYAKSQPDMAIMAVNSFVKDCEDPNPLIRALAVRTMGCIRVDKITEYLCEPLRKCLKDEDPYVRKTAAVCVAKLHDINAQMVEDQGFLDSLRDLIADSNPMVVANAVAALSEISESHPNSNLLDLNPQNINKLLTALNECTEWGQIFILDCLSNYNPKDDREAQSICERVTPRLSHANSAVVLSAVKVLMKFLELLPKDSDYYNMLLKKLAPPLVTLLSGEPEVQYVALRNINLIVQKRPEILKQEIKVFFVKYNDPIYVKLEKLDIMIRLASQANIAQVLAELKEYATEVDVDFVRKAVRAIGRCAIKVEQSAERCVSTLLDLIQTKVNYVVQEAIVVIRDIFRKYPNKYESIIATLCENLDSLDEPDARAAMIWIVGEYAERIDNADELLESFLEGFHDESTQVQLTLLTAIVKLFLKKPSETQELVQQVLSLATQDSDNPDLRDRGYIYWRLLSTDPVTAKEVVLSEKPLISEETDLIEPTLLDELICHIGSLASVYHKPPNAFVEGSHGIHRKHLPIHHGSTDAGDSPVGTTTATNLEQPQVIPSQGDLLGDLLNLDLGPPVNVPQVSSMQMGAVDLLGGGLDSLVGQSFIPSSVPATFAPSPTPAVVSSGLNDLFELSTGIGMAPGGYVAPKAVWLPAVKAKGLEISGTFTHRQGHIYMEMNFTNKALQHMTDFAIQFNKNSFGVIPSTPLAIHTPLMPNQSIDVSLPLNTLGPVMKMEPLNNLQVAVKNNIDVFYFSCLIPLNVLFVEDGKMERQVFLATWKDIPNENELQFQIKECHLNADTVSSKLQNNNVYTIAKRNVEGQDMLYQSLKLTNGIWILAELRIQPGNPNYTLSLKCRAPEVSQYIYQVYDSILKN
Chain of Integrin beta-1 (Homo sapiens) + Integrin alpha-4 (Homo sapiens) (P05556 whole entry, looked up): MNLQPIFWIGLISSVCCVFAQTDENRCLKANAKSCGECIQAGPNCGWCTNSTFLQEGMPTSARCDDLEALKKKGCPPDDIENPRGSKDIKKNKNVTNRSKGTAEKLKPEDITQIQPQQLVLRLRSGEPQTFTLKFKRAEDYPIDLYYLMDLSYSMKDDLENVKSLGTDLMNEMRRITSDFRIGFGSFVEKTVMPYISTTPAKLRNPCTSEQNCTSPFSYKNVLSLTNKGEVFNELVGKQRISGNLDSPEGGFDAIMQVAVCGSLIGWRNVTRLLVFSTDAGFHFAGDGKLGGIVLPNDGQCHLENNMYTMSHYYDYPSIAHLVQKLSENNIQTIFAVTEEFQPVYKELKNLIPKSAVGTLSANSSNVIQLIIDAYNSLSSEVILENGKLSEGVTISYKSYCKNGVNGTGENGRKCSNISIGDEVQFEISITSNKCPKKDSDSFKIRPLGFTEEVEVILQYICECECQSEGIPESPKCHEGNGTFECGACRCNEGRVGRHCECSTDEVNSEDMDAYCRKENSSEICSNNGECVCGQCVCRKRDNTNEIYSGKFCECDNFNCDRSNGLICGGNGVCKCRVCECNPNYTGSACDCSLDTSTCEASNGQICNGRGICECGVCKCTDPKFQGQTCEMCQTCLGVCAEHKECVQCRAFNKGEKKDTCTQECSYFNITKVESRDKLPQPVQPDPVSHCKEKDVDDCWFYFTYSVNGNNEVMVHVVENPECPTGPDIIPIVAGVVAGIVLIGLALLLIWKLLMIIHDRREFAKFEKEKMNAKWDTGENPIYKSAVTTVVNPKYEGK
Chain of Integrin beta-1 (Homo sapiens) + Integrin alpha-4 (Homo sapiens) (P13612 whole entry, looked up): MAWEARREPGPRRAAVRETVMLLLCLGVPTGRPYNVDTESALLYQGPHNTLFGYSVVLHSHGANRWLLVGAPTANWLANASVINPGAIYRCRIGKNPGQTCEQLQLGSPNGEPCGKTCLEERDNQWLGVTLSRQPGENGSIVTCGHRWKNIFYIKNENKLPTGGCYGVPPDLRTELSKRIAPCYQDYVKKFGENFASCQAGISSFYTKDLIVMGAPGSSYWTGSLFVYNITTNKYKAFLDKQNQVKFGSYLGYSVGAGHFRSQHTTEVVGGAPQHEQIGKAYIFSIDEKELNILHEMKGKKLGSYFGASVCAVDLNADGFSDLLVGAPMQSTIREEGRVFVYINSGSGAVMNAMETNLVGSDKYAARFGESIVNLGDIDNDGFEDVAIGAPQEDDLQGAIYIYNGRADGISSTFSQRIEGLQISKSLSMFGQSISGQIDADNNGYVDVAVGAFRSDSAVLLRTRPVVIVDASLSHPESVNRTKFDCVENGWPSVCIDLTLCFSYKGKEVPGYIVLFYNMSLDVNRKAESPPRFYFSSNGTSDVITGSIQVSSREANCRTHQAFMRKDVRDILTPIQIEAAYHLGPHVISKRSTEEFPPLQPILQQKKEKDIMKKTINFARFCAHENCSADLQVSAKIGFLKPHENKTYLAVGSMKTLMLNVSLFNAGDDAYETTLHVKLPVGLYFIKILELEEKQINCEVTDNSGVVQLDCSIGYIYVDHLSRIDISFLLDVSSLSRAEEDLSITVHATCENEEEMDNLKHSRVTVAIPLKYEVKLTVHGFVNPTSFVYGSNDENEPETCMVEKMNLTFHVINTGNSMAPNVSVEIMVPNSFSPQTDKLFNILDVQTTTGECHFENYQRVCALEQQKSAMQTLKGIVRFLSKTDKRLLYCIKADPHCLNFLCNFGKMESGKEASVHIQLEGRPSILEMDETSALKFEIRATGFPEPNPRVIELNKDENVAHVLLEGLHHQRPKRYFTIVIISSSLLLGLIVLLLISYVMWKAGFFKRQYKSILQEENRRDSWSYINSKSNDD
Chain of ATP-binding cassette sub-family B member 6 (Homo sapiens) (Q9NP58 whole entry, looked up): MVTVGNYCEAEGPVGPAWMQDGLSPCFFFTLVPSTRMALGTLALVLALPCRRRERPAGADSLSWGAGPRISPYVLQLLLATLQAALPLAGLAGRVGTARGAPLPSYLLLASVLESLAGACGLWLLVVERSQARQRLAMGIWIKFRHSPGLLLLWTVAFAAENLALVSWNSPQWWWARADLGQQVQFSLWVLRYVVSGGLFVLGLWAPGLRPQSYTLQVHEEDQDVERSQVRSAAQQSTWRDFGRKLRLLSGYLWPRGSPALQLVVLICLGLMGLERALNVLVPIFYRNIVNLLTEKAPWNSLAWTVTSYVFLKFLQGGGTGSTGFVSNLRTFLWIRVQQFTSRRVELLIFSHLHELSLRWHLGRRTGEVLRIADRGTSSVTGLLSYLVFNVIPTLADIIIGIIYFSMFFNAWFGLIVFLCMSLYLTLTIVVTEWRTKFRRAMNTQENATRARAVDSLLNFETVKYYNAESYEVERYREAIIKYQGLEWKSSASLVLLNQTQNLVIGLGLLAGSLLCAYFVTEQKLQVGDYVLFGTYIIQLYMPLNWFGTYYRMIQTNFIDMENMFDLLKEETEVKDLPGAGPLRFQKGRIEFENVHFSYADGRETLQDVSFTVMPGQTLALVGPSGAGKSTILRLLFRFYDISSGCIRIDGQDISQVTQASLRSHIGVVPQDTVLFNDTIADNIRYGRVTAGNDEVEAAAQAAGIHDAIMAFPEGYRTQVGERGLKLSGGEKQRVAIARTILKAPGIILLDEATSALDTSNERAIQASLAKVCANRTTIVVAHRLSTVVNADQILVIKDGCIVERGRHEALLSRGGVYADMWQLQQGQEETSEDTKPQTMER
Chain of Beta-2 adrenergic receptor (Homo sapiens) (P07550 whole entry, looked up): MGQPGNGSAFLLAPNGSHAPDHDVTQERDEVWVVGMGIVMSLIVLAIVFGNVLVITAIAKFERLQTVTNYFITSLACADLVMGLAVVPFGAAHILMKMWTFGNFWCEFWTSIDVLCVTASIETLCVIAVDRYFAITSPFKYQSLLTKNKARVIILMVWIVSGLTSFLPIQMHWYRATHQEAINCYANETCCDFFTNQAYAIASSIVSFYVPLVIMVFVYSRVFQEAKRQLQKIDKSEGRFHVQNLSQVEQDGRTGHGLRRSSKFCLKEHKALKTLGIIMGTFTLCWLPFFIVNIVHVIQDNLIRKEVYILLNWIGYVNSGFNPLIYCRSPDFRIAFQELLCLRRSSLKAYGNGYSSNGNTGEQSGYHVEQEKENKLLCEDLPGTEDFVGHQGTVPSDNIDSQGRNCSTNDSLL

In general, inhibition refers to the relative decrease from the control value, in per cent. For `[N-]=[N+]=NC1C[C@H](n2ccc(=O)[nH]c2=O)O[C@@H]1CO` (stereo partly drawn), the percent of DMSO control GFP in experiment [1] was 101% (inactive). The percent response of DMSO control in experiment [2] was 106% (inactive). Further, in experiment [3], the GFP response vs DMSO was 101% (inactive). Moreover, the double positive events in experiment [4] was found to be 56.5%. Moreover, the vesicle binding response in experiment [4] was 185% (inactive). Moreover, the inhibition was 9.09% (inactive) in experiment [5]; 42% (inactive) in experiment [8]; 0.8% (inactive) in experiment [11]; -1.5% (inactive) in experiment [12]; -5.9% (inactive) in experiment [13]; 6% (inactive) in experiment [15]. Besides, the superoxide response (% of plate) in [6] was 97.1% (inactive). In addition, in experiment [7], the aptamer binding inhibition is -2% (inactive). In addition, the response in [9] is -3.04% (inactive). Moreover, the binding (% of control) in experiment [10] is 97.7% (inactive). Also, the efflux inhibition (fraction of control) in experiment [14] was 0.03 (inactive). In addition, the differentiation response in experiment [16] is -21.2% (inactive).

`NCCc1c[nH]c2ccc(F)cc12`: in experiment [1], the percent of DMSO control GFP was 98.2% (inactive). In addition, the percent response of DMSO control in [2] was 107% (inactive). Moreover, in experiment [3], the GFP response vs DMSO is 106% (inactive). The double positive events in experiment [4] amounted to 59.2%. For the same compound, the vesicle binding response in [4] is 77.4% (inactive). Also, the inhibition in experiment [5] was 18.3% (inactive); in [11], -3.3% (inactive); in experiment [12] it was -0.7% (inactive); in experiment [13], -4.9% (inactive); in [15], 2% (inactive). The superoxide response (% of plate) in experiment [6] was 93.9% (inactive). Also, the aptamer binding inhibition in experiment [7] is -1% (inactive). The response in experiment [17] was 1.11% (inactive); in experiment [9], 6.8% (inactive). The binding (% of control) in experiment [10] is 104% (inactive). In addition, the efflux inhibition (fraction of control) in [14] is -0.44 (inactive). Besides, the differentiation response in experiment [16] was 5.73% (inactive).

Consider `CC(=O)C1=C(C)OC(N)=C(C(=O)OC(C)C)C12C(=O)Nc1ccccc12` (stereo not drawn), for which the percent of DMSO control GFP in experiment [1] was 102% (inactive). In addition, in experiment [2], the percent response of DMSO control is 103% (inactive). The GFP response vs DMSO in [3] was 99.4% (inactive). In [4], this compound returned a double positive events of 56.3%. In addition, the vesicle binding response in [4] was 194% (inactive). Besides, the inhibition in experiment [5] was 0.69% (inactive); in experiment [8], 0.23% (inactive); in experiment [11], -2.3% (inactive); in [12], -0.1% (inactive); in experiment [13], -1.4% (inactive); in experiment [15], 8% (inactive). Also, in [6], the superoxide response (% of plate) was 103% (inactive). Further, the aptamer binding inhibition in [7] is 0% (inactive). Also, the response in experiment [9] was -0.91% (inactive). In experiment [10], the binding (% of control) is 93.8% (inactive). Further, in experiment [14], the efflux inhibition (fraction of control) was 0.1 (inactive). Moreover, in [16], the differentiation response is -18% (inactive).

Consider `CC(C)(C)NCC(O)c1cc(Cl)c(N)c(Cl)c1` (stereo not drawn), for which the percent of DMSO control GFP in experiment [1] was 104% (inactive). Also, in experiment [2], the percent response of DMSO control is 97.6% (inactive). In [3], the GFP response vs DMSO was 99.1% (inactive). The double positive events in experiment [4] stood at 60.7%. In addition, in experiment [4], the vesicle binding response is 138% (inactive). In addition, the inhibition was -21.2% (inactive) in experiment [5]; -12.6% (inactive) in experiment [8]; 2.9% (inactive) in experiment [11]; 2.2% (inactive) in experiment [12]; 6.8% (inactive) in experiment [13]; 2% (inactive) in experiment [15]. The superoxide response (% of plate) in experiment [6] was 94.5% (inactive). Besides, in [7], the aptamer binding inhibition is -1% (inactive). In addition, in experiment [9], the response is 1.54% (inactive). For the same compound, the binding (% of control) in experiment [10] was 112% (inactive). Also, the efflux inhibition (fraction of control) in experiment [14] was -0.28 (inactive). In [16], the differentiation response was 17.4% (inactive).
